In article PMC11006913:
Positions count from the first letter of the chain named.

What was measured:
Test in all cases: PBM; 200 nM protein, PBS
Details in all cases: dsDNA, one strand shown
[1] = target: HOXB4 (Homo sapiens, UniProt P17483 148-234)
[2] = target: T1, VENTX (Homo sapiens, UniProt O95231 78-163, R121Q)
T1 sequence: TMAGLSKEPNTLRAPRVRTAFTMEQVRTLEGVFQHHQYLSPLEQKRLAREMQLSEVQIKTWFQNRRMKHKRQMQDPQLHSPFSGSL

[3] = target: HOXA4 (Homo sapiens, UniProt Q00056 201-287, W262R)
[4] = target: T2, VENTX (Homo sapiens, UniProt O95231 78-163)
T2 sequence: T1 sequence with Q44R

[5] = target: PRRX1 (Homo sapiens, UniProt P54821 80-166, F113S)
[6] = target: T3, VENTX (Homo sapiens, UniProt O95231 78-163, Y115F)
T3 sequence: T1 sequence with Y38F, Q44R

[7] = target: HOXA2 (Homo sapiens, UniProt O43364 129-215, R185T)
[8] = target: HOXA4 (Homo sapiens, UniProt Q00056 201-287, R217L)
[9] = target: HOXB4 (Homo sapiens, UniProt P17483 148-234, V174I)
[10] = target: HOXA2 (Homo sapiens, UniProt O43364 129-215, R185K)
[11] = target: HOXA4 (Homo sapiens, UniProt Q00056 201-287)
[12] = target: VAX1 (Homo sapiens, UniProt Q5SQQ9 86-172)
[13] = target: VAX1 (Homo sapiens, UniProt Q5SQQ9 86-172, T142I)
[14] = target: HOXA2 (Homo sapiens, UniProt O43364 129-215, Y150S)
[15] = target: HOXA4 (Homo sapiens, UniProt Q00056 201-287, W262F)
[16] = target: PRRX1 (Homo sapiens, UniProt P54821 80-166)
[17] = target: HOXA2 (Homo sapiens, UniProt O43364 129-215)
[18] = target: VAX1 (Homo sapiens, UniProt Q5SQQ9 86-172, K157R)
[19] = target: HOXB9 (Homo sapiens, UniProt P17482 171-250, T197M)
[20] = target: HOXC9 (Homo sapiens, UniProt P31274 178-260, K195R)
[21] = target: HOXA7 (Homo sapiens, UniProt P31268 116-202)
[22] = target: HOXC10 (Homo sapiens, UniProt Q9NYD6 254-340)
[23] = target: HOXB6 (Homo sapiens, UniProt P17509 132-218, K202E)
[24] = target: HOXB9 (Homo sapiens, UniProt P17482 171-250)
[25] = target: HOXC9 (Homo sapiens, UniProt P31274 178-260)
[26] = target: HOXC9 (Homo sapiens, UniProt P31274 178-260, R193K)
[27] = target: HOXC10 (Homo sapiens, UniProt Q9NYD6 254-340, K271E)
[28] = target: HOXD13 (Homo sapiens, UniProt P35453 263-343, T313A)
[29] = target: HOXB9 (Homo sapiens, UniProt P17482 171-250, R186Q)
[30] = target: HOXC9 (Homo sapiens, UniProt P31274 178-260, R222W)
[31] = target: HOXA7 (Homo sapiens, UniProt P31268 116-202, W177C)
[32] = target: HOXB6 (Homo sapiens, UniProt P17509 132-218)
Chain of HOXB6 (Homo sapiens, UniProt P17509 132-218) (P17509 132-218): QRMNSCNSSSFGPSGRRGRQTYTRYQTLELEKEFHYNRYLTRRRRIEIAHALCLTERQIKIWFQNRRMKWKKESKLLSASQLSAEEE

Chain of HOXA2 (Homo sapiens, UniProt O43364 129-215, Y150S) (O43364 129-215 Y150S): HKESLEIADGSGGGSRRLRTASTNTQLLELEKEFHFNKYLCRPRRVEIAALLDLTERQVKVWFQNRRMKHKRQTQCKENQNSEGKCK
Chain of HOXA2 (Homo sapiens, UniProt O43364 129-215, R185K) (O43364 129-215 R185K): as the sequence (O43364 129-215 Y150S) above, with S22Y, R57K counted along it
Chain of VAX1 (Homo sapiens, UniProt Q5SQQ9 86-172, K157R) (Q5SQQ9 86-172 K157R): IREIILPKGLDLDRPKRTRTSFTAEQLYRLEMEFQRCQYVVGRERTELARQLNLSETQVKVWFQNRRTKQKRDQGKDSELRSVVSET
Chain of HOXA4 (Homo sapiens, UniProt Q00056 201-287, W262R) (Q00056 201-287 W262R): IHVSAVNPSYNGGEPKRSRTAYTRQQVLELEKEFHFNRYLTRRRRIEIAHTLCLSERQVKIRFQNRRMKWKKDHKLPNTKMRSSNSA
Chain of VAX1 (Homo sapiens, UniProt Q5SQQ9 86-172) (Q5SQQ9 86-172): as the sequence (Q5SQQ9 86-172 K157R) above, with R72K counted along it
Chain of VAX1 (Homo sapiens, UniProt Q5SQQ9 86-172, T142I) (Q5SQQ9 86-172 T142I): as the sequence (Q5SQQ9 86-172 K157R) above, with T57I, R72K counted along it
Chain of HOXA2 (Homo sapiens, UniProt O43364 129-215, R185T) (O43364 129-215 R185T): as the sequence (O43364 129-215 Y150S) above, with S22Y, R57T counted along it
Chain of HOXA4 (Homo sapiens, UniProt Q00056 201-287) (Q00056 201-287): as the sequence (Q00056 201-287 W262R) above, with R62W counted along it
Chain of HOXA4 (Homo sapiens, UniProt Q00056 201-287, R217L) (Q00056 201-287 R217L): as the sequence (Q00056 201-287 W262R) above, with R17L, R62W counted along it
Chain of HOXB4 (Homo sapiens, UniProt P17483 148-234) (P17483 148-234): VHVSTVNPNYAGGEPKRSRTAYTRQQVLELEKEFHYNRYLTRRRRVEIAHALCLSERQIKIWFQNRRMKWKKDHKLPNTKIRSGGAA
Chain of HOXB4 (Homo sapiens, UniProt P17483 148-234, V174I) (P17483 148-234 V174I): as the sequence (P17483 148-234) above, with V27I counted along it
Chain of HOXA2 (Homo sapiens, UniProt O43364 129-215) (O43364 129-215): as the sequence (O43364 129-215 Y150S) above, with S22Y counted along it
Chain of HOXA4 (Homo sapiens, UniProt Q00056 201-287, W262F) (Q00056 201-287 W262F): as the sequence (Q00056 201-287 W262R) above, with R62F counted along it
Chain of HOXC9 (Homo sapiens, UniProt P31274 178-260, K195R) (P31274 178-260 K195R): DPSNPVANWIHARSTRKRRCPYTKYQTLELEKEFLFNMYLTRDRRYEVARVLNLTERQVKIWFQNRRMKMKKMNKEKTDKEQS
Chain of HOXB9 (Homo sapiens, UniProt P17482 171-250, T197M) (P17482 171-250 T197M): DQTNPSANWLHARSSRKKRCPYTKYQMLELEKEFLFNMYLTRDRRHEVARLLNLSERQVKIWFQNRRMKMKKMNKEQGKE
Chain of HOXD13 (P35453 263-343 T313A): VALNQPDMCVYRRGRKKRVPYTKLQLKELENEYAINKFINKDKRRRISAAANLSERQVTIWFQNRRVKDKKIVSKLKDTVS
Chain of HOXB9 (Homo sapiens, UniProt P17482 171-250, R186Q) (P17482 171-250 R186Q): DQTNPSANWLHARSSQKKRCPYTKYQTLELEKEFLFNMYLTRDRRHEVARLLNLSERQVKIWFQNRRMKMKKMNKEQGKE
Chain of PRRX1 (Homo sapiens, UniProt P54821 80-166) (P54821 80-166): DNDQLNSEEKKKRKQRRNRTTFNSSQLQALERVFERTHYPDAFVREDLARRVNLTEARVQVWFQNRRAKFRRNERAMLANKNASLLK
Chain of HOXB6 (Homo sapiens, UniProt P17509 132-218, K202E) (P17509 132-218 K202E): as the sequence (P17509 132-218) above, with K71E counted along it
Chain of HOXB9 (Homo sapiens, UniProt P17482 171-250) (P17482 171-250): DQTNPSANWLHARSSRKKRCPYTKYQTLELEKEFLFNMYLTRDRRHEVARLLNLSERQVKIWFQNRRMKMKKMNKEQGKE
Chain of PRRX1 (Homo sapiens, UniProt P54821 80-166, F113S) (P54821 80-166 F113S): as the sequence (P54821 80-166) above, with F34S counted along it
Chain of HOXA7 (Homo sapiens, UniProt P31268 116-202, W177C) (P31268 116-202 W177C): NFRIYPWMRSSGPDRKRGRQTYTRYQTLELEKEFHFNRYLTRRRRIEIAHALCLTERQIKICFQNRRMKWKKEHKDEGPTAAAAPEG
Chain of HOXA7 (Homo sapiens, UniProt P31268 116-202) (P31268 116-202): as the sequence (P31268 116-202 W177C) above, with C62W counted along it
Chain of HOXC9 (Homo sapiens, UniProt P31274 178-260, R222W) (P31274 178-260 R222W): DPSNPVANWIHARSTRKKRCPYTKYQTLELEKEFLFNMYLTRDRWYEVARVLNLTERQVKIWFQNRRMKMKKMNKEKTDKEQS
Chain of HOXC10 (Homo sapiens, UniProt Q9NYD6 254-340) (Q9NYD6 254-340): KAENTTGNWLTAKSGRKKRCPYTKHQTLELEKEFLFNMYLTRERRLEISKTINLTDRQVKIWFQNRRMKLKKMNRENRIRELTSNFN
Chain of HOXC9 (Homo sapiens, UniProt P31274 178-260, R193K) (P31274 178-260 R193K): as the sequence (P31274 178-260 R222W) above, with R16K, W45R counted along it
Chain of HOXC10 (Homo sapiens, UniProt Q9NYD6 254-340, K271E) (Q9NYD6 254-340 K271E): as the sequence (Q9NYD6 254-340) above, with K18E counted along it
Chain of HOXC9 (Homo sapiens, UniProt P31274 178-260) (P31274 178-260): as the sequence (P31274 178-260 R222W) above, with W45R counted along it

CCTCATTA
binding signal [1]: 13.1 upbm affinity estimate (log intensity, higher = more binding, comparable within an allelic series)
binding signal [2]: 11.6 upbm affinity estimate (log intensity, higher = more binding, comparable within an allelic series)
binding signal [3]: 10.5 upbm affinity estimate (log intensity, higher = more binding, comparable within an allelic series)
binding signal [4]: 12.5 upbm affinity estimate (log intensity, higher = more binding, comparable within an allelic series)
binding signal [5]: 10.7 upbm affinity estimate (log intensity, higher = more binding, comparable within an allelic series)
binding signal [6]: 11.8 upbm affinity estimate (log intensity, higher = more binding, comparable within an allelic series)
binding signal [7]: 13.1 upbm affinity estimate (log intensity, higher = more binding, comparable within an allelic series)
binding signal [8]: 12.1 upbm affinity estimate (log intensity, higher = more binding, comparable within an allelic series)
binding signal [9]: 13.7 upbm affinity estimate (log intensity, higher = more binding, comparable within an allelic series)
binding signal [10]: 13.4 upbm affinity estimate (log intensity, higher = more binding, comparable within an allelic series)
binding signal [11]: 13.8 upbm affinity estimate (log intensity, higher = more binding, comparable within an allelic series)
binding signal [12]: 13.6 upbm affinity estimate (log intensity, higher = more binding, comparable within an allelic series)
binding signal [13]: 13.3 upbm affinity estimate (log intensity, higher = more binding, comparable within an allelic series)
binding signal [14]: 10.7 upbm affinity estimate (log intensity, higher = more binding, comparable within an allelic series)
binding signal [15]: 11.5 upbm affinity estimate (log intensity, higher = more binding, comparable within an allelic series)
binding signal [16]: 13.2 upbm affinity estimate (log intensity, higher = more binding, comparable within an allelic series)
binding signal [17]: 12.8 upbm affinity estimate (log intensity, higher = more binding, comparable within an allelic series)
binding signal [18]: 13.4 upbm affinity estimate (log intensity, higher = more binding, comparable within an allelic series)

GTCATTAA
binding signal [1]: 13.3 upbm affinity estimate (log intensity, higher = more binding, comparable within an allelic series)
binding signal [2]: 12.1 upbm affinity estimate (log intensity, higher = more binding, comparable within an allelic series)
binding signal [19]: 10.4 upbm affinity estimate (log intensity, higher = more binding, comparable within an allelic series)
binding signal [3]: 10.9 upbm affinity estimate (log intensity, higher = more binding, comparable within an allelic series)
binding signal [20]: 13.1 upbm affinity estimate (log intensity, higher = more binding, comparable within an allelic series)
binding signal [4]: 12.6 upbm affinity estimate (log intensity, higher = more binding, comparable within an allelic series)
binding signal [21]: 12.2 upbm affinity estimate (log intensity, higher = more binding, comparable within an allelic series)
binding signal [22]: 12.6 upbm affinity estimate (log intensity, higher = more binding, comparable within an allelic series)
binding signal [6]: 12.1 upbm affinity estimate (log intensity, higher = more binding, comparable within an allelic series)
binding signal [23]: 10.3 upbm affinity estimate (log intensity, higher = more binding, comparable within an allelic series)
binding signal [7]: 13.2 upbm affinity estimate (log intensity, higher = more binding, comparable within an allelic series)
binding signal [8]: 12.9 upbm affinity estimate (log intensity, higher = more binding, comparable within an allelic series)
binding signal [24]: 12.5 upbm affinity estimate (log intensity, higher = more binding, comparable within an allelic series)
binding signal [9]: 13.9 upbm affinity estimate (log intensity, higher = more binding, comparable within an allelic series)
binding signal [25]: 13.2 upbm affinity estimate (log intensity, higher = more binding, comparable within an allelic series)
binding signal [26]: 13.1 upbm affinity estimate (log intensity, higher = more binding, comparable within an allelic series)
binding signal [10]: 13.8 upbm affinity estimate (log intensity, higher = more binding, comparable within an allelic series)
binding signal [11]: 14.1 upbm affinity estimate (log intensity, higher = more binding, comparable within an allelic series)
binding signal [27]: 12.8 upbm affinity estimate (log intensity, higher = more binding, comparable within an allelic series)
binding signal [12]: 13.4 upbm affinity estimate (log intensity, higher = more binding, comparable within an allelic series)
binding signal [28]: 11.6 upbm affinity estimate (log intensity, higher = more binding, comparable within an allelic series)
binding signal [29]: 12.2 upbm affinity estimate (log intensity, higher = more binding, comparable within an allelic series)
binding signal [30]: 11 upbm affinity estimate (log intensity, higher = more binding, comparable within an allelic series)
binding signal [13]: 13.4 upbm affinity estimate (log intensity, higher = more binding, comparable within an allelic series)
binding signal [14]: 11 upbm affinity estimate (log intensity, higher = more binding, comparable within an allelic series)
binding signal [31]: 8.94 upbm affinity estimate (log intensity, higher = more binding, comparable within an allelic series)
binding signal [15]: 12.6 upbm affinity estimate (log intensity, higher = more binding, comparable within an allelic series)
binding signal [17]: 12.9 upbm affinity estimate (log intensity, higher = more binding, comparable within an allelic series)
binding signal [18]: 13.3 upbm affinity estimate (log intensity, higher = more binding, comparable within an allelic series)
binding signal [32]: 12.4 upbm affinity estimate (log intensity, higher = more binding, comparable within an allelic series)
